Experimental findings from PubChem BioAssay are described below.

A number with no mark means an inactive call. For some assays here: Entries with a potency or affinity are not part of this list. Activity calls are given as the source filed them. Unless noted, how the calls were made is not given here.

One may read the inhibition as the drop in the measured response relative to a control, in per cent.

Experiment [1] in a line: antimalarial activity against Dd2 strain (AID 2302;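 active means growth inhibition above 50% at the single 2 µM test dose, taken to imply half-maximal potency below 2 µM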;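 further: 0% = DMSO untreated growth and 100% = chloroquine plus artemisinin killed control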). Conditions: P. falciparum Dd2 in RBCs, LDH growth readout, 72 h; at 2 µM; active compounds read high.
The nature of experiment [2]: HepG2 cytotoxicity, primary screen, cytotoxicity control for P. falciparum antimalarial project, cell-based, ATP luminescence (AID 2303;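 active means inhibition above 50%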;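 further: 0% = DMSO wells and 100% = digitonin-killed cells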). Conditions: HepG2 viability, 24-48 h, at 10 µM, active compounds read high.
Experiment [3] deals with L-lactate dehydrogenase (Plasmodium falciparum (isolate CDC / Honduras)) (UniProt Q27743). Briefly: PfLDH activity inhibition – cell lysate, 3D7 strain, counter-screen for P. falciparum growth inhibition project (AID 2304).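 Further: 0% = vehicle and 100% = reference inhibitor.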 To be noted: P. falciparum 3D7 crude extract, LDH APAD/NBT absorbance; at 2 µM; active compounds read high. (In general: Counterscreens check selectivity or assay interference.)

Experiment [4] can be described thus: inhibition of 3D7 malaria parasite growth – strain 3D7 (AID 2306).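 Further: 0% = DMSO wells and 100% = chloroquine plus artemisinin control wells.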 Conditions: P. falciparum 3D7 erythrocytic growth, LDH absorbance, 72 h; at 2 µM; active compounds read high.
For experiment [5], the target named is Calcium-dependent protein kinase 1 (Plasmodium falciparum (isolate 3D7)) (UniProt P62344). Nature of the experiment: PfCDPK1 kinase inhibitors, biochemical, TCAMS library (AID 1159585; cut-off not given, nearly all actives have IC50 up to about 0.98 µM;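 further: inhibitors leave more ATP so luminescence rises with inhibition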). Conditions: recombinant PfCDPK1, Kinase-Glo ATP depletion luminescence. On the technique in general: In Kinase-Glo more light means more ATP remaining.
The target of experiment [6] is Plasmodium falciparum protein kinase 6 (PK6, PF3D7_1337100) (UniProt Q8IDW1). Briefly: PfPK6 kinase inhibitors, biochemical, TCAMS library (AID 1159586). To be noted: recombinant PfPK6, Kinase-Glo ATP depletion luminescence.
In experiment [7] the target is Protein kinase 7 (PK7), Plasmodium falciparum 3D7 (PF3D7_0213400) (UniProt Q7YTF7). Nature of the experiment: inhibition of Plasmodium PK7 catalytic activity – biochemical, TCAMS antimalarial set, Kinase-Glo luminescence (AID 1159587). To be noted: recombinant PfPK7, Kinase-Glo ATP depletion luminescence.
Experiment [8] has as its target Calcium-dependent protein kinase 4 (Plasmodium falciparum (isolate 3D7)) (UniProt Q8IBS5). Nature of the experiment: PfCDPK4 kinase inhibitors, biochemical, TCAMS library (AID 1159588; cut-off not given, nearly all actives have IC50 up to about 0.91 µM). To be noted: recombinant PfCDPK4, Kinase-Glo ATP depletion luminescence.

Chain of Protein kinase 7 (PK7), Plasmodium falciparum 3D7 (PF3D7_0213400) (Q7YTF7 1-343): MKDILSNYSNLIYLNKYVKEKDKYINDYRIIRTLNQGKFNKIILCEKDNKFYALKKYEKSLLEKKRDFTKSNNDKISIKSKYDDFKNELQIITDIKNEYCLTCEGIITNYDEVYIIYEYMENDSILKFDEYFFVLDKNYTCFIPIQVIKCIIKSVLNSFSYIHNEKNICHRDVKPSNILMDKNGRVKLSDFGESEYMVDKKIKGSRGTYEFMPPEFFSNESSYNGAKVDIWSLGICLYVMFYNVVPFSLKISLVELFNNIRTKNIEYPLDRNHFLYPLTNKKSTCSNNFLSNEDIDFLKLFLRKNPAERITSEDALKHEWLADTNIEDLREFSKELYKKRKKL
Chain of Calcium-dependent protein kinase 4 (Plasmodium falciparum (isolate 3D7)) (Q8IBS5 whole entry, looked up): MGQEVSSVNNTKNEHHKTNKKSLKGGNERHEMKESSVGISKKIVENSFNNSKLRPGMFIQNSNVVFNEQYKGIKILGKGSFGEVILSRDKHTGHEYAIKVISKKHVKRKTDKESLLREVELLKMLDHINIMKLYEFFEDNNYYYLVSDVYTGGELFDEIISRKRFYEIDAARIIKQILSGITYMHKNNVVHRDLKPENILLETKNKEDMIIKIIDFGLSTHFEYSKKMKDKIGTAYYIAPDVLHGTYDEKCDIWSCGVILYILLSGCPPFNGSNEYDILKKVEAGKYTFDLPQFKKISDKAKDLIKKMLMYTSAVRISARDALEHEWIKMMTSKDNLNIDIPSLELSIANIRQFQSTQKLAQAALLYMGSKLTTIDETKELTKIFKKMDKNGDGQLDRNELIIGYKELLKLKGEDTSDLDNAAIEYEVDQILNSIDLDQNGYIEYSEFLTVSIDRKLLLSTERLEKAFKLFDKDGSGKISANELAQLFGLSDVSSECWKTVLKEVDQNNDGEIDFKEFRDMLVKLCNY
Chain of Plasmodium falciparum protein kinase 6 (PK6, PF3D7_1337100) (Q8IDW1 1-305): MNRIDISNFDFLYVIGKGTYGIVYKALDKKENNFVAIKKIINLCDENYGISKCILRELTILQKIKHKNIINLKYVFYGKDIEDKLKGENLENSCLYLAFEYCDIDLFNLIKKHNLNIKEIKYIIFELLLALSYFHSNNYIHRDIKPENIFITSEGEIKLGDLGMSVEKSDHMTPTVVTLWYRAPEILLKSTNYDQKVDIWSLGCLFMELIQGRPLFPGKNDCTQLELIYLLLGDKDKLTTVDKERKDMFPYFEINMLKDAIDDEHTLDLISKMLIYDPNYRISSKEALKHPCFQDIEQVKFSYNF
Chain of Calcium-dependent protein kinase 1 (Plasmodium falciparum (isolate 3D7)) (P62344 whole entry, looked up): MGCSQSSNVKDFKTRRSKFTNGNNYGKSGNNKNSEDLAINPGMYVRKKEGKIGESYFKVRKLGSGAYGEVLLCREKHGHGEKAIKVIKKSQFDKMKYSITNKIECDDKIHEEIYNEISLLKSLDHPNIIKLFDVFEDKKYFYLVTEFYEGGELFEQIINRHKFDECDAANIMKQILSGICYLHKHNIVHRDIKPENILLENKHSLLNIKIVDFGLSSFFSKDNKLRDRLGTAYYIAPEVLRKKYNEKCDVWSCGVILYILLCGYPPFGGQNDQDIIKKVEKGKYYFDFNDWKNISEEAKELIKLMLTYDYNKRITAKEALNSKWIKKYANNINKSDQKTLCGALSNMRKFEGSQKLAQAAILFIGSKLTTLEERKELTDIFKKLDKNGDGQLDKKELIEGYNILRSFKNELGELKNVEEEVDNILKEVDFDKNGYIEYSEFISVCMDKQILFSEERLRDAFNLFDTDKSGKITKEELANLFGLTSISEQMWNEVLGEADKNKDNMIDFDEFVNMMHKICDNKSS
Chain of L-lactate dehydrogenase (Plasmodium falciparum (isolate CDC / Honduras)) (Q27743 whole entry, looked up): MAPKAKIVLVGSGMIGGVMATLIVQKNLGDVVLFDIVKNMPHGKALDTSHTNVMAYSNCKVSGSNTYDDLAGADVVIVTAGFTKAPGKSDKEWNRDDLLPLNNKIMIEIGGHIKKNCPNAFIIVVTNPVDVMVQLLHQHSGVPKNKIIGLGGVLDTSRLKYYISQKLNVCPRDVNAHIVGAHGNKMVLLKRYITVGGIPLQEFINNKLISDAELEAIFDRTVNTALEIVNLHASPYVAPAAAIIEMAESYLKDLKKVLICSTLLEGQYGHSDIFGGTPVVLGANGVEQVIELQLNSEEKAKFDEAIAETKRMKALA

Take `O=C(N[C@H]1CCN(Cc2ccc(OCCCN3CCCCC3)cc2)C1)c1ccc2ccccc2c1`: the figures for the growth inhibition in experiment [1] and in experiment [4] were 32% and 97% (active), respectively. For the same molecule, the inhibition in experiment [2] is 8%; in experiment [3] it was 5%. Also, the result in experiment [5], in experiment [6], in experiment [7] and in experiment [8] was inactive.
With `CN(C)C(CNc1ncnc2cc(Cl)ccc12)Cc1ccccc1` (configuration not stated), the growth inhibition in experiment [1] is 88% (active); in experiment [4], 96% (active). For the same molecule, the inhibition is 13% in experiment [2] and -4% in experiment [3]. Besides, the result in experiment [5], in experiment [6], in experiment [7] and in experiment [8] was inactive.
As for `Clc1ccc(-c2[nH]c3ccccc3c2CN2CCC(N3CCCCC3)CC2)cc1`, the growth inhibition in experiment [1] was 15%; in experiment [4], 93% (active). The inhibition in experiment [2] and in experiment [3] was 5% in each case. Further, the outcome in experiment [5], in experiment [6], in experiment [7] and in experiment [8] was inactive.
As to `CN1CCN(c2ccnc3cc4ccccc4cc23)CC1`, the growth inhibition in experiment [1] was 49%; in experiment [4] it was 93% (active). For the same molecule, the values for the inhibition in experiment [2] and in experiment [3] were 11% and -9%, respectively. For the same molecule, the result in experiment [5], in experiment [6], in experiment [7] and in experiment [8] was inactive.
On to `Cc1ccc(NC(=O)c2cnc(N3CCN(c4ccncc4)CC3)c(Cl)c2)cc1`, for which the growth inhibition in experiment [1] was 24%; in experiment [4], 94% (active). For the same molecule, the inhibition in experiment [2] is 25%; in experiment [3], 4%. Also, the outcome in experiment [5], in experiment [6], in experiment [7] and in experiment [8] was inactive.
Consider `Cc1cccc2[nH]c(-c3ccc(-c4ccc(NC(=O)N[C@@H]5C[C@H]5c5ccccc5)cc4)cc3)nc12`, for which the growth inhibition in experiment [1] was 3%; in experiment [4], 96% (active). Besides, the inhibition is 28% in experiment [2] and -5% in experiment [3]. The outcome in experiment [5], in experiment [6], in experiment [7] and in experiment [8] was inactive.
For `Cc1ccc(NC(C)C(=O)Nc2ccc(C#N)cc2)cc1S(=O)(=O)N1CCCCC1` (configuration not stated), the growth inhibition in experiment [1] and in experiment [4] was 92% (active) in each case. For the same molecule, the inhibition was 11% in experiment [2] and 1% in experiment [3]. The result in experiment [5], in experiment [6], in experiment [7] and in experiment [8] was inactive.
As for `O=C(Nc1ccc(Cl)c(Cl)c1)Nc1cc(C(F)(F)F)ccc1Cl`, the growth inhibition in experiment [1] is 85% (active); in experiment [4], 101% (active). Also, the values for the inhibition in experiment [2] and in experiment [3] were -1% and -4%, respectively. For the same molecule, the outcome in experiment [5], in experiment [6], in experiment [7] and in experiment [8] was inactive.
`CCOc1ccc(-c2nonc2NC(=O)c2ccc(F)cc2)cc1OCC`: the growth inhibition in experiment [1] was 99% (active); in experiment [4], 102% (active). Further, the inhibition in experiment [2] is 36%; in experiment [3] it was 0%. Further, the outcome in experiment [5], in experiment [6], in experiment [7] and in experiment [8] was inactive.
For `CC(C)N1CCC(N(Cc2ccc(-c3ccc(C(F)(F)F)cc3)cc2)C(=O)Cn2c(CCc3cccc(F)c3F)cc(=O)c3ccccc32)CC1`, the values for the growth inhibition in experiment [1] and in experiment [4] were 73% (active) and 99% (active), respectively. Also, the inhibition is 50% (active) in experiment [2] and -6% in experiment [3]. The result in experiment [5], in experiment [6], in experiment [7] and in experiment [8] was inactive.
Turning to `c1ccc2oc(-c3cc4ccncc4cc3OC3CCNCC3)cc2c1`, the growth inhibition is 96% (active) in experiment [1] and 100% (active) in experiment [4]. Further, the inhibition is 11% in experiment [2] and -3% in experiment [3]. Moreover, the result in experiment [5], in experiment [6], in experiment [7] and in experiment [8] was inactive.
Turning to `CCCCCCN(CCCCCC)CC(O)c1cc(-c2ccc(Cl)cc2)nc2c(C)cc(C)cc12` (configuration not stated), the growth inhibition in experiment [1] and in experiment [4] was 98% (active) throughout. Further, the results for the inhibition in experiment [2] and in experiment [3] were 27% and -2%, respectively. Also, the outcome in experiment [5], in experiment [6], in experiment [7] and in experiment [8] was inactive.
With `COc1ccc2nc3cc(Cl)ccc3c(NCCCCN)c2c1`, the growth inhibition was 62% (active) in experiment [1] and 101% (active) in experiment [4]. The inhibition in experiment [2] is 52% (active); in experiment [3], 7%. Further, the result in experiment [5], in experiment [6], in experiment [7] and in experiment [8] was inactive.
Regarding `CN1CCCN(Cc2ccc(-c3ccc(NC(=O)c4cccc(C#N)c4)cc3)cc2)CC1`, the growth inhibition in experiment [1] is 67% (active); in experiment [4], 97% (active). Moreover, the inhibition is 46% in experiment [2] and -8% in experiment [3]. Moreover, the result in experiment [5], in experiment [6], in experiment [7] and in experiment [8] was inactive.
On to `O=C(Nc1ccc(Cl)c(Cl)c1)N[C@H]1CCN(CCCCCNC(=O)[C@@H]2C[C@H]2c2ccc(Cl)c(Cl)c2)C1`, for which the growth inhibition in experiment [1] was 8%; in experiment [4], 93% (active). For the same molecule, the figures for the inhibition in experiment [2] and in experiment [3] were 42% and 3%, respectively. Besides, the result in experiment [5], in experiment [6], in experiment [7] and in experiment [8] was inactive.
In the case of `O=C(/C=C/c1ccc(Cl)c(Cl)c1)NCCCCCN1CCCN(C(=O)Nc2ccc(Cl)c(Cl)c2)CC1`, the growth inhibition was 2% in experiment [1] and 100% (active) in experiment [4]. Moreover, the inhibition is 55% (active) in experiment [2] and 2% in experiment [3]. In addition, the result in experiment [5], in experiment [6], in experiment [7] and in experiment [8] was inactive.
`O=S(=O)(NC1CCN(c2ccnc3cc(Cl)ccc23)C1)c1cccc(F)c1` (configuration not stated): the values for the growth inhibition in experiment [1] and in experiment [4] were 88% (active) and 98% (active), respectively. Also, the inhibition in experiment [2] is 19%; in experiment [3] it was 5%. Besides, the result in experiment [5], in experiment [6], in experiment [7] and in experiment [8] was inactive.
On to `Cc1cccc(-c2cccc3c(NC(=O)N4CCc5cc6nccc(N7CCN8CCC[C@H]8C7)c6cc54)cccc23)n1`, for which the growth inhibition in experiment [1] was 68% (active); in experiment [4], 94% (active). Moreover, the inhibition in experiment [2] is 14%; in experiment [3], -6%. Further, the result in experiment [5], in experiment [6], in experiment [7] and in experiment [8] was inactive.
Consider `COc1ccc(-c2cccc(NC(=O)c3ccc(C#N)cc3)c2)cc1CNC(C)C`, for which the growth inhibition is 14% in experiment [1] and 100% (active) in experiment [4]. Further, the inhibition was 25% in experiment [2] and -1% in experiment [3]. Besides, the outcome in experiment [5], in experiment [6], in experiment [7] and in experiment [8] was inactive.
